# Rows were chosen to be rich in hits. Some 6% of all compounds tested hit in one or more screens of this group.
# D3 antag = blocks the human D3 dopamine receptor. 360,000 tested, 2.5% active. P35462. max response, negative = inhibition, %. D3R cells, DiscoveRx beta-arrestin luminescence, antagonist mode; hits give low values; in the data active = max response below about -50%; inconclusive = no clear call, values can overlap the other calls; note: % is set by controls: 0 for no effect and ±100 for the full control effect
# Target sequence (P35462 whole entry, looked up): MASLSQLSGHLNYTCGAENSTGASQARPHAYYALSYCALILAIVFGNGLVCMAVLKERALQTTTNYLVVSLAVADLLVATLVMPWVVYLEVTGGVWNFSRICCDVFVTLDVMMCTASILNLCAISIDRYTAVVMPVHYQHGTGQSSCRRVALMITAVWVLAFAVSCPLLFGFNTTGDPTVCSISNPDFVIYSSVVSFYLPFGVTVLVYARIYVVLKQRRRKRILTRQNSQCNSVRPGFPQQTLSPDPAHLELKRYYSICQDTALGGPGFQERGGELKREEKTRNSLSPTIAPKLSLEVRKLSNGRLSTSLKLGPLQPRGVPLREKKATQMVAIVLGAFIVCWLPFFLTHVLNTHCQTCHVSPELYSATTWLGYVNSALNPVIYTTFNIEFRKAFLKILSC
#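 Cells plated overnight at 1500 cells/well, then exposed to library compounds with dopamine controls for 90 minutes at 37 degrees C. DiscoveRx reagent added for 30–60 minutes at room temperature; luminescence read, quantitative HTS format.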
# D1 antag = antagonists of human D1 dopamine receptor; AID 504652; HEK293 TREx D1 cells, calcium flux, dopamine EC80; hits give low values; P21728; 360,000 tested, 3.2% active; activity change, negative = inhibition, % at 10 µM; in the data active = activity change below about -30%; note: % is set by controls: 0 for no effect and ±100 for the full control effect
#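 Inducible Hek293 Trex D1 cells (tetracycline, overnight, 30 C). Calcium dye 30–90 min RT. Antagonist mode: EC80 dopamine added after 180 s compound read.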
# DRD3 agonist = D3 dopamine receptor (human) agonism; D3R DiscoveRx beta-arrestin cells, luminescence, 90 min; max activation, %; 410,000 tested, 0.58% active; in the data active = max activation above about 30%; note: 0% is about no effect
#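 Agonist mode: compounds and dopamine controls were applied to plated cells for 90 min at 37 degrees C after an overnight attachment at 1500 cells/well. Luminescent read-out followed 30 - 60 minutes at room temperature with DiscoveRx detection reagent.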
# D1 potentiator = enhances dopamine response at the human D1 receptor. P21728. HEK293 TREx D1 cells, calcium flux, dopamine EC20 potentiation. potentiation, % at 10 µM. 360,000 tested, 0.036% active. AID 504651; in the data active = potentiation above about 30%; note: 0% is about no effect
# D1 ag = agonists of human D1 dopamine receptor | HEK293 T-REx D1 cells, calcium flux, agonist mode | 360,000 tested, 1% active | AID 504660 | P21728 | activation, % at 2 µM; in the data active = activation above about 30%; note: 0% is about no effect
#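 Agonism was scored from calcium flux recorded over 180 s (1 read/s) after pintool compound addition, following a 10-cycle baseline. Cells were inducible force-coupled HEK293 TREx D1, plated overnight at 30 C and loaded with no-wash calcium dye.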
# An asterisk follows results filed as active; ? = inconclusive; · = not tested or not shown.
SMILES,D3 antag,D1 antag,DRD3 agonist,D1 potentiator,D1 ag
CSc1nc(SCC(=O)NC(c2ccccc2)c2ccccc2)c2c3c(sc2n1)CN(C)CC3,-92*,-1,-8,1,2
Cc1oc(-c2ccccc2F)nc1CN1CCC(C(=O)NCc2cccs2)CC1,-52*,-27,-1,-2,5
COc1ccc(-c2cc(C(F)(F)F)n3nc(C(=O)N4CCCCC4)cc3n2)cc1,30,-11,15,-3,0
Cc1ccc(NS(=O)(=O)c2ccc(-n3cccn3)cc2)cc1C,0,-11,7,-2,6
COc1ccccc1CNC(=O)C1CCN(Cc2nc(-c3ccc(OC)c(OC)c3)oc2C)CC1,·,-4,-4,-4,1
CCN1CCN(c2ncc(C(=O)Nc3cc(Cl)c(OC)cc3OC)c3ccccc23)CC1,-28,-3,1,-4,3
CNCCCOc1ccc(C(C)(C)c2ccccc2)cc1,·,7,·,4,53*
CC(=O)c1c(C)[nH]c(C(=O)OCC(=O)c2c[nH]c3ccccc23)c1C,10,-31*,5,-3,4
O=[N+]([O-])c1cc(Br)c2nsnc2c1N1CCOCC1,0,-45*,5,-7,1
COc1cc(OC)cc(C(=O)Nc2ccc3nc(N4CCCCC4)cc(C)c3c2)c1,·,-46*,6,5,-1
COc1ccccc1CNC(=O)c1cc2ccc3ccc(C)[nH]c3c2n1,·,-12,7,-3,3
COc1cc2[nH]c3c(Cl)ncnc3c2cc1OC,-4,-6,-3,0,2
CCN1CCN(c2cc(C)c3cc(NC(=O)c4cc(OC)c(OC)c(OC)c4)ccc3n2)CC1,·,7,-26,0,-1
CC1CCN(CCCNC(=O)c2n[nH]c(=O)c3ccccc23)CC1,-62*,-23,1,-4,1
CCCCCCC[C@@H](C/C=C/CCC(=O)O)OC,31,·,9,·,·
CSc1ccc(CN2CCC(C)(Oc3ccccc3F)C2)cc1 (centres undefined),-57*,·,-11,·,·
NC(=O)NCc1ccccc1Cl,4,-38*,5,-3,1
COCC(=O)O[C@]1(CCN(C)CCCc2nc3ccccc3[nH]2)CCc2cc(F)ccc2[C@@H]1C(C)C,?,-23,-75,-10,67*
O=C(OC1CCCCC1=O)c1cccc(S(=O)(=O)N2CCCCC2)c1 (centres undefined),28,-8,2,3,3
Cc1cccc(OCc2nc(C#N)c(NCc3ccccc3Cl)o2)c1,·,-6,-9,-8,5
C[C@H](CO)N1C[C@H](C)[C@H](CN(C)Cc2ccncc2)Oc2ncc(C#CC3CC3)cc2C1=O,-56*,·,2,·,·
COC(=O)c1sccc1NC(=O)Nc1ccc(F)cc1,14,15,2,-1,1
COc1ccc(C(=O)C2CCCN(Cc3ccc(C#CCCO)cc3)C2)cc1F (centres undefined),-9,-37*,-14,-3,27
Cc1ccc(/C=N/n2c(-c3ccccc3)csc2=S)cc1,·,·,-15,·,·
CCCCNC(=O)c1onc(CSc2ccncc2)c1C(=O)NCCCC,-3,-6,59*,-2,2
SMILES,D3 antag,D1 antag,DRD3 agonist,D1 potentiator,D1 ag
CCC(CC)C(=O)Nc1c2c(nn1-c1ccc(OC)cc1)CS(=O)(=O)C2,6,-5,5,3,1
COC(=O)Cn1c(CN(C)Cc2ccccc2)nc2c1c(=O)n(C)c(=O)n2C,18,0,3,4,1
CCOC(=O)c1cc(C)sc1/N=C/C1C(=O)CC(C)(C)CC1=O,-11,-6,-13,-8,-2
CCC(C)NC(=O)c1nn(-c2ccc(C)cc2)nc1CO (centres undefined),·,-5,9,2,2
O=c1c2c3c(sc2n(CCN2CCOCC2)c(=O)n1Cc1ccco1)CCCCC3,4,-6,0,3,1
COc1ccc(CNC2CCN(Cc3ccccc3)CC2)cc1,-26,19,-10,-8,32*
Cc1ccc(NCc2cc3cc4c(cc3n(CC(=O)Nc3ccc(C)cc3)c2=O)OCCO4)cc1,·,-6,0,1,19
CSc1ccc(CNc2nnnn2C)cc1,-3,-20,46*,1,-1
CCn1nnc2cc(C(=O)Nc3cccc(C)c3C)ccc21,·,2,-10,0,4
O=C(NC1CCCc2ccccc21)c1cccc(Br)c1 (centres undefined),-15,-44*,-4,-2,3
Cn1c(=O)c(Oc2ccc(Cl)cc2)c(O)c2ccccc21,65,5,17,3,2
COc1ccc(-c2csc(NC(=O)c3ccccc3NS(=O)(=O)c3ccc(C)cc3)n2)cc1,6,-40*,8,-9,9
O=C1/C(=C\c2cccs2)CCC/C1=C\c1cccs1,·,·,5,·,·
CC(C)CCNC(=O)c1ccc(Cn2c(=O)c3cccn3c3cccnc32)cc1,·,4,7,-3,4
O=C(NCc1cccc(F)c1)c1ccc2nc(N3CCCCC3)sc2c1,·,9,-8,-1,2
CC(C)N(C(=O)CSc1ccc(S(=O)(=O)N2CCCCC2)cn1)c1ccccc1,-3,-37*,-9,-5,2
O=C(NNC(=O)c1ccc(NC(=O)c2ccccc2)cc1)c1ccc(F)cc1,-6,-67*,3,-3,4
O=C(N=c1ccn(-c2nc3ccccc3nc2NS(=O)(=O)c2ccc(Cl)cc2)cc1)c1ccccc1Cl,·,2,·,-2,89*
COc1cc2c(-c3ccc(O)cc3)nc3c(c(C)nn3-c3ccccc3)c2cc1OC,29,15,80*,-8,11
COc1ccc(-c2nc(NC(=O)Cn3ccc(C(F)(F)F)n3)sc2C)cc1,-18,-40*,0,4,2
Cc1cc(C)c2c(-n3cccc3)c(C(=O)NNS(=O)(=O)c3ccccc3)sc2n1,-55*,·,-2,·,·
COc1ccc(S(=O)(=O)c2cnc3ccc(Cl)cc3c2N2CCCCC2C)cc1 (centres undefined),·,-14,-16,-5,9
COc1cccc(OCCCn2ccnc2)c1,4,-9,6,5,5
CCN(Cc1ccccc1)C(=O)Nc1ccc2c(c1)N(C)C(=O)c1ccccc1S2,·,-2,-10,-3,-1
O=C(COCc1cc(-c2ccc3c(c2)OCO3)on1)Nc1cc(C(F)(F)F)ccc1Cl,·,-7,4,-2,33*
COc1cc(C(=O)Nc2ccccc2SCc2cc(=O)n3nc(C)sc3n2)cc(OC)c1OC,1,-50*,0,-5,4
Cc1cccc(NC(=O)c2cccc(NC(=O)Cc3cccs3)c2)c1,-3,-48*,8,-7,5
COc1ccccc1-c1nnc(NC(=O)C(C)Sc2nncn2C)s1 (centres undefined),-5,3,0,1,1
CCOC(=O)Cc1ccc(Nc2nc(NC)nc3ccsc23)cc1,-78*,·,-23,·,·
